# Compound activity deposited in PubChem BioAssay by National Center for Advancing Translational Sciences (NCATS).
# Only a selection was taken, and hits are over-represented in it overall.
# TDP1 cell noCPT – qHTS for Inhibitors of human tyrosyl-DNA phosphodiesterase 1 (TDP1): qHTS in cells in absence of CPT; DT40 Tdp1-/- hTDP1 cells, no CPT, ATP luminescence, 48 h; Potency, µM (doses to about 46.2 µM), for inactives: at the top dose activity change, negative = growth inhibition, usual class: inhibitors; 420,000 compounds, 15% hits; note: potency is the fitted concentration of half-maximal effect; nearly all actives have a fitted effect of over 55% in size
#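 A cellular qHTS used chicken DT40 cells lacking endogenous Tdp1 but carrying stably transfected human TDP1. Compounds were applied without camptothecin, and cell growth kinetics were judged by ATP-dependent luminescence after ≥48 hr.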
# TDP1 cell CPT – DT40-hTDP1 cell growth loss with CPT; chicken DT40 Tdp1-/-;hTDP1 cells + 20 nM CPT, ATP luminescence, 48 h; Potency, µM (top dose mostly 46.2 µM), for inactives: top-dose activity change, negative = growth inhibition, most hits filed as inhibitors; 420,000 compounds, 12% hits; AID 686979; note: potency is the fitted concentration of half-maximal effect; nearly all actives have a fitted effect of over 55% in size
#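 Chicken DT40 Tdp1-/- cells complemented with human TDP1, 400 cells/well, exposed to compounds plus 20 nM camptothecin for at least 48 h at 37 C; viability read as ATP content by CellTiter-Glo luminescence.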
# IL-1B inflam inh – inhibitors of inflammasome signaling (IL-1 beta secretion); activity change, % at 57.5 µM; THP-1 LPS/ATP IL-1B secretion, AlphaLISA, 16 h; hits give low values; 360,000 compounds, 4.7% hits; in the data active = activity change below about -50%; inconclusive = mostly about -30% to -49%
#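 THP-1 cells pretreated 1 hr with compounds (up to 57.5 uM final), then stimulated with LPS (250 ng/mL final) plus ATP (1.25 mM final); secreted IL-1B measured by AlphaLISA after 16 hr, decreased signal indicating inhibition.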
# 12-LOX inh – ALOX12 (human) lipoxygenase inhibition. 580,000 compounds, 1.1% hits. P18054. Potency, µM (titrated, usually from 108 µM), for inactives: top-dose activity change, negative = inhibition, usual class: inhibitors. purified 12hLO, xylenol orange hydroperoxide absorbance; note: potency is the fitted concentration of half-maximal effect
# Target sequence (P18054 whole entry, looked up): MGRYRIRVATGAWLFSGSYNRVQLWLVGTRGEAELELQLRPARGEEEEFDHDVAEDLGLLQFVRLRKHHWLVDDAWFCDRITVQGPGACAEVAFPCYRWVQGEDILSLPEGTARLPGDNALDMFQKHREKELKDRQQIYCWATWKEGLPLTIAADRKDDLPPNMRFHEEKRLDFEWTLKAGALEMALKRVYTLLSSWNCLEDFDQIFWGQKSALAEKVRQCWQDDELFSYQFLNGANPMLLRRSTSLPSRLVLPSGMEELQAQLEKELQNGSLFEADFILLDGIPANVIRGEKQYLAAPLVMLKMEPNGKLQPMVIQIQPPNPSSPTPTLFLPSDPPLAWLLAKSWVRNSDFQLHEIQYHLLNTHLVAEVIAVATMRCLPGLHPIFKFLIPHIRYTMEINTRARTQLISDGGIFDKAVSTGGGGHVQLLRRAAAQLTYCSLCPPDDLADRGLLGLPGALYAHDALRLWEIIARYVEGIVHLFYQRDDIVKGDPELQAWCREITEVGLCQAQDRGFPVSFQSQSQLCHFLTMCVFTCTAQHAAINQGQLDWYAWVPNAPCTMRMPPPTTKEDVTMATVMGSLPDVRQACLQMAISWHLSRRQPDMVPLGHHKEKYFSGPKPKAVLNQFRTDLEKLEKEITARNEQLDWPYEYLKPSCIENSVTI
#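 Purified human 12hLO (150 nM final) in 25 mM Hepes, 0.01% Triton X-100, pH 7.0 was preincubated 15 min at room temperature with compound. Then 40 uM arachidonic acid was added, 30 min. Hydroperoxide was read by Fe-XO absorbance ratio 573/405 nm.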
# HT1080 IDH1KD tx – kills HT-1080 cells with IDH1 knockdown; HT-1080 IDH1 knockdown viability, ATP luminescence, 48 h; Potency, µM (doses to about 46.1 µM), for inactives: top-dose activity, negative = toxicity, usual class: cytotoxic; 360,000 compounds, 2% hits; AID 686971;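 note: potency is the fitted concentration of half-maximal effect; 0% = DMSO wells and -100% = cell-free medium wells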
#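 Viability of IDH1-knockdown HT-1080 fibrosarcoma cells was assessed by CellTiter-Glo after 48 h at 37 °C with titrated compound; concentration-effect curves were classified by fit quality and response size.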
# HT1080-NT tox – kills 2HG-producing HT-1080-NT fibrosarcoma cells; HT-1080-NT fibrosarcoma viability, CellTiter-Glo ATP luminescence, 48 h; Potency, µM (highest dose often 46.1 µM), for the others: top-dose activity, negative = less viability, most hits filed as cytotoxic; 360,000 compounds, 1.6% hits; AID 686970;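 note: NT is the 2HG producing partner of a matched IDH1 knockdown line; potency is the fitted concentration of half-maximal effect; 0% = DMSO-treated cells and -100% = media-only wells without cells; nearly all actives have a fitted effect of over 55% in size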
#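 A 48-hour cytotoxicity screen used HT-1080-NT cells plated 2 hours before compound delivery. ATP-based CellTiter-Glo luminescence measured viability, normalized to DMSO and no-cell controls.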
# * marks the source's active call; other numbers are inactive results; u = inconclusive; x = not tested or not shown; ! = a repeat was not active; [ ] = dose if it differs, or a comment. Unless noted, calls come from the whole dose curve; as a rule, active = well fitted curve in the direction sought with a large enough effect; inconclusive = small, poorly fitted or top-dose-only effect, or another doubt; inactive = no such curve, though single readings can be large; an effect the other way counts as inactive or inconclusive. Unless noted, % is set by controls: 0 for no effect and ±100 for the full control effect.
SMILES,TDP1 cell noCPT,TDP1 cell CPT,IL-1B inflam inh,12-LOX inh,HT1080 IDH1KD tx,HT1080-NT tox
COc1cccc(C(c2nnnn2Cc2ccco2)N2CCN(c3cccc(C)c3C)CC2)c1OC (stereo unspecified),25.9µM*,u,-2.0,-19.7%,-12.1%,-7.6%
COc1ccc(CNC(=O)c2ccc(CS(=O)(=O)c3ccc(OC)cc3)o2)cc1,u,u,-1.8,-6.9%,2.9%,-4.2%
COc1ccc(NC(=O)c2sc3nc4c(cc3c2N)CCCCCC4)cc1Cl,u,u,x,-27.3%,x,x
CC1CCN(C(=O)CSc2nc(-c3ccccc3)no2)CC1,-24.6%,-16.3%,x,-12.0%,x,x
CCc1nnc(NC(=O)c2nc(S(=O)(=O)Cc3ccccc3)ncc2Cl)s1,18.4µM*,18.4µM*,-100.5*,-6.0%,7.31µM*,11.6µM*
CN(C)CCOc1nc(-c2ccccc2)nc2c1oc1ccccc12,23.1µM*,u,-99.1*,40.5%,-2.3%,u
CC1CCC(NC(=O)C2CC=CCC2)CC1 (stereo unspecified),x,x,x,30.1%,x,x
O=C(C=Cc1ccc2c(c1)OCO2)c1ccccc1,16.4µM*,u,-72.2*,-4.5%,16.4µM*,u
CSc1nc(NCc2ccccc2)c2c3c(sc2n1)CN(C)CC3,23.1µM*,23.1µM*,u,0.0%,u,u
Cc1nnnn1/C(=C\c1ccccc1)C(=O)OCC(=O)NC(C)(C)C,10.3µM*,16.4µM*,-4.7,-6.0%,u,-20.7%
CCn1c(SC(C)C(=O)Nc2ccnn2C(C)C)nnc1C1CC1 (stereo unspecified),x,x,x,-24.8%,x,x
Cc1ccc(S(=O)(=O)CC(=O)Nc2nnc(C(C)(C)C)s2)cc1,-0.5%,7.3%,10.7,u,2.2%,3.4%
COc1ccc(Br)c(Cn2c(C)c(C(=O)NCc3ccc4c(c3)OCCO4)sc2=O)c1,-20.0%,u,-20.6,-9.0%,2.2%,2.4%
Clc1ccc(-n2ncc3c(NC4CCCCCC4)ncnc32)cc1,x,x,x,-5.6%,x,x
Cc1ccc(C)c(C(=O)COc2ccc(C)nc2[N+](=O)[O-])c1,14.6µM*,7.31µM*,42.1,-22.3%,u,u
CC1CCN(C(C(=O)NC2CCCCC2)c2cc3c(cc2[N+](=O)[O-])OCO3)CC1 (stereo unspecified),1.1%,3.7%,-4.4,10.0%,6.0%,4.5%
CC(Oc1cccc(Cl)c1)C(=O)Nc1ccc(N2CCOCC2)cc1N1CCOCC1 (stereo unspecified),13µM*,u,-23.8,2.8%,-1.7%,-25.6%
COc1ccc(OC)c(C(=O)/C=C/c2cccnc2)c1,11.6µM*,u,-98.4*,u,u,20.6µM*
COc1ccc(C)cc1NC(=O)[C@H]1CCC[C@H]1NC(=O)c1cnc(C)cn1,x,x,x,-8.1%,x,x
COc1ccc(-c2cn3cccnc3n2)cc1NC(=O)Nc1ccc(Cl)cc1,16.4µM*,u,x,u,x,x
Cc1onc(-c2ccccc2Cl)c1C(=O)N(Cc1ccccc1)C(C)C,u,u,24.3,-3.0%,-18.9%,-19.2%
O=C1c2ccccc2C(=O)N1CCCCc1cn(C[C@H]2CC[C@H](Cn3cc(CCCCN4C(=O)c5ccccc5C4=O)nn3)O2)nn1,20.6µM*,u,-6.6,-6.4%,2.3%,2.9%
CC[C@H]1CN(C(=O)C2CC2)CC[C@H]1CC(=O)NC1CC1,x,x,x,16.3%[176 µM],x,x
CN1CCN(CCCNC(=O)c2ccc(/C=C3\Sc4ccccc4N(Cc4ccc(F)cc4)C3=O)cc2)CC1,16.4µM*,u,-76.5*,2.1%,-28.4%,0.0%
CCc1nc2ccccc2c(C(=O)OCC(=O)NC2CCCCC2)c1C,x,x,x,-25.3%,x,x
SMILES,TDP1 cell noCPT,TDP1 cell CPT,IL-1B inflam inh,12-LOX inh,HT1080 IDH1KD tx,HT1080-NT tox
O=C(COC(=O)/C=C/c1ccccc1)NC1CCCCCC1,-5.6%,-3.8%,-1.4,-3.0%,9.5%,15.4%
COc1cc(/C=C(/C#N)C(=O)OC(C)C)cc(Cl)c1O,x,x,x,20µM*,x,x
O=C(NCCSc1c(-c2ccc(Cl)cc2)[nH]c2ccccc12)c1ccc(S(=O)(=O)N2CCOCC2)cc1,3.66µM*,3.66µM*,x,-2.8%,x,x
Cc1nnc2c3ccccc3c(-c3cccs3)nn12,u,-8.6%,-11.5,63.4%,u,-28.3%
CC(C)(C)[C@@H]1COC(=O)[C@@H](NC(=O)OCC2c3ccccc3-c3ccccc32)C/C=C\C[C@@H](CC(=O)NCCO)C(=O)N1,11.6µM*,18.4µM*,30.3,-1.4%,-2.1%,6.5%
CN1CCc2nc3sc(C(=O)NCc4ccccc4)c(N)c3cc2C1,-27.0%,u,-8.2,-18.4%,u,-3.7%
COc1ccc(Cl)cc1Cn1c(C)c(C(=O)NCc2ccc3c(c2)OCCO3)sc1=O,18.4µM*,u,-8.7,2.1%,-4.2%,-5.0%
CCC(C)n1cnc2c(c1=O)c1nc3ccccc3nc1n2Cc1ccc(OC)cc1 (stereo unspecified),14.6µM*,u,-24.7,0.0%,6.6%,u
COc1cc2[nH]cc(C(=O)NCc3cccs3)c(=O)c2cc1OC,-15.9%,-10.3%,-8.6,21.7%,u,20µM*
Cc1nc2cccnc2n1C1CCN(S(=O)(=O)N(C)C)CC1,u,3.7%,x,-13.0%,x,x
Cc1ccc(CC(=O)Nc2nnc(-c3ccc(F)cc3)o2)c(C)c1,16.4µM*,u,-1.1,x,-1.6%,1.8%
COCCCNC(=O)c1oc2ccc(S(=O)(=O)N(C)C3CCCCC3)cc2c1C,u,u,-7.8,0.0%,-10.1%,3.2%
COc1cccc(NC(=O)Cn2c(=O)n(-c3ccc(C)cc3)c(=O)c3ccc(C(=O)NCc4ccco4)cc32)c1,u,16.4µM*,x,-26.9%,x,x
CN1CCCN(C(=O)NCCc2ccccc2)c2ccccc21,x,x,x,54.0%,x,x
CCOc1ccccc1NC(=O)N1CCCC(c2nc3c(nnn3Cc3ccc(C)cc3)c(=O)[nH]2)C1 (stereo unspecified),u,29.1µM*,-0.7,-19.2%,u,-22.1%
Cc1[nH]c2ccccc2c(=O)c1C(=O)/C=C/c1ccccc1,2.31µM*,5.17µM*,-101.4*,-15.9%,u,-3.9%
